Laboratory results: PubChem BioAssay (NCI)
This is part of a sample that, as a whole, favours compounds with a hit. Of some 83,000 tested, about 20% had one in any assay.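 Note: values are percent growth. 100 is the growth of untreated cells, values between 100 and 0 indicate rising inhibition; between -100 and 0 indicates cell death.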 Active and inactive are the calls of the source. The calls were made as follows: active = growth percent below 10; inactive = the rest.

Legend:
Experiment in all cases: NCI-60 one-dose screen, 48 h (100 = growth as untreated, 0 = no growth, -100 = all killed)
Settings in all cases: 10 µM unless noted
[1] = system: RPMI-8226 leukemia
[2] = system: OVCAR-8 ovarian
[3] = system: OVCAR-5 ovarian
[4] = system: OVCAR-4 ovarian
[5] = system: SK-OV-3 ovarian
[6] = system: IGROV1 ovarian
[7] = system: OVCAR-3 ovarian
[8] = system: HS 578T breast
[9] = system: NCI/ADR-RES ovarian
[10] = system: T-47D breast

Measured: growth

CCc1c(C(=O)N[C@@H](C(=O)OCc2ccccc2)C(C)O)[nH]c2ccc(Cl)cc12 (stereo not given in full)
inactive: [1] 82.7% | [2] 59.2% | [3] 69.1% | [5] 59.3% | [6] 46.3% | [7] 29.4% | [8] 40.6% | [9] 68.2% | [10] 47.5%
active: [4] -46.9%

COc1ccc2[nH]c(=O)c(/C=C/C(=O)/C=C/c3ccc(O)c(OC)c3)cc2c1
inactive: [3] 59.4% | [4] 64.3% | [5] 56.5% | [8] 25.5% | [9] 47.9% | [10] 26%
active: [1] -18.5% | [2] 1.42% | [6] 2.67% | [7] -11.2%

COC(=O)c1oc2c(C(=O)/C=C/c3ccc(OC)cc3)c(OCCCN3CCCCC3)ccc2c1C
inactive: [3] 23.3% | [4] 14.1% | [5] 28.5% | [7] 26.5% | [8] 12.6% | [10] 38.5%
active: [1] -65.7% | [2] -22.7% | [6] 9.13% | [9] 0.873%

NC(=N\N=C\c1ccccc1O)/C(N)=N/N=C/c1ccccc1O
inactive: [1] 61.1% | [2] 81.3% | [3] 96.7% | [5] 92.4% | [6] 97.8% | [7] 63.1% | [8] 68.8% | [9] 83.3% | [10] 64%
active: [4] 6.53%

Cc1cc(O)cc(O)c1N=NC1=NCCS1
inactive: [1] 106% | [2] 101% | [3] 101% | [4] 102% | [5] 97.2% | [6] 104% | [7] 104% | [8] 116% | [9] 103% | [10] 92.5%

COc1cc(/C=C/C(=O)c2ccc(NC(=O)CSc3nnc(-c4cc(OC)c(OC)c(OC)c4)n3-c3ccccc3)cc2)cc(OC)c1OC
active: [1] -13.1% | [6] 7.57% | [7] -17.8%
inactive: [2] 10% | [3] 61.4% | [4] 54.8% | [5] 38% | [8] 83.1% | [9] 44.3% | [10] 50.3%

CCN1CCN(c2ccc(NC(=O)Nc3nc4ccc(-c5ccccc5OC)cc4s3)cc2)CC1
active: [1] -33% | [2] -52.5% | [3] -11.5% | [4] -76.1% | [5] -12.5% | [6] -71.3% | [7] -90.5% | [8] -23.2% | [9] -67.3% | [10] -45.4%

CCCCn1c(=O)c(/C=C/C(=O)/C=C/c2ccc(OC)cc2)cc2cc(Cl)ccc21
active: [1] -18.7% | [2] 5.24%
inactive: [3] 94.9% | [4] 42.9% | [5] 108% | [6] 59.1% | [7] 19.5% | [8] 90.9% | [9] 42.5% | [10] 69.6%

CC(C)(C)CC(C)(C)Cc1ccc(OCCOCC[N+](C)(C)Cc2ccccc2)cc1
active: [1] -53.4% | [4] 7.03% | [6] -16.7% | [7] 0.137% | [10] 0.793%
inactive: [2] 22.8% | [3] 74% | [5] 46.9% | [8] 26.3% | [9] 99.9%

Nc1c(C(=O)c2ccccc2)sc2nc(-c3cc4ccccc4o3)cc(-c3ccc(Cl)cc3)c12
inactive: [1] 82.7% | [2] 95.8% | [3] 107% | [4] 98.3% | [5] 106% | [6] 55.8% | [7] 85.1% | [8] 136% | [9] 108% | [10] 90%

Cc1cc(C)cc(Nc2nccc(-c3c(-c4ccc(F)cc4)ncn3C3CCNCC3)n2)c1
active: [1] -3.31% | [2] -24.8% | [5] 9.09% | [6] -40.1% | [7] 5.97%
inactive: [3] 35.2% | [4] 30.3% | [8] 24.3% | [9] 15.3% | [10] 15.2%

CC(C)C1=C[C@@]23CC[C@H]4[C@](C)(COCCC#N)CCC[C@]4(C)[C@H]2C[C@@H]1[C@@H]1[C@H]3[C@@H](OCCC#N)CC[C@@H]1OCCC#N
inactive: [1] 18.7% | [2] 34.4% | [3] 65.9% | [4] 27.1% | [5] 64.3% | [6] 23.5% | [7] 37.1% | [8] 64.5% | [9] 27.8% | [10] 10.5%

COC(=O)CCc1cc(O)c2c(c1)[C@@H](C(=O)OC)[C@H](c1ccc(O)c(O)c1)O2
inactive: [1] 80.5% | [2] 90.6% | [3] 98.3% | [4] 83% | [5] 97.4% | [6] 88.1% | [7] 27.5% | [8] 74.3% | [9] 87.8% | [10] 66%

Clc1ccc2c(NCCCNC3CCCCC3)ccnc2c1
inactive: [1] 82% | [2] 54.7% | [3] 114% | [4] 91.2% | [5] 140% | [6] 111% | [7] 109% | [8] 108% | [9] 109% | [10] 108%

COc1cc(C2=NNC(c3ccc(N(C)C)cc3)C2)cc(OC)c1OC (stereo not given)
active: [7] 5.84% | [8] -21.7% | [9] -20.7%
inactive: [1] 16% | [2] 24.7% | [3] 30.4% | [4] 52.2% | [5] 19.5% | [6] 35.4% | [10] 45.8%

COc1cc(/C=C/C(=O)/C=C/c2cc3ccc(Cl)cc3[nH]c2=O)ccc1O
active: [1] 4.64% | [2] 6.97%
inactive: [3] 103% | [4] 68% | [5] 105% | [6] 40.7% | [7] 42.4% | [8] 73.8% | [9] 41% | [10] 88.8%

CC(=O)[C@@H]1CC[C@]2(C(=O)O)CC[C@]3(C)[C@H](CC[C@@H]4[C@@]5(C)Cc6c([nH]c7ccccc67)C(C)(C)[C@@H]5CC[C@]43C)[C@@H]12
inactive: [1] 43.2% | [2] 62.7% | [3] 101% | [4] 65.7% | [5] 86.6% | [6] 86.8% | [7] 54.1% | [8] 73.2% | [9] 67.6% | [10] 65.5%

N#CC1C(c2ccc(Cl)cc2)=Nc2c(c(-c3ccccc3)nn2-c2ccccc2)C12C(=O)Nc1ccc(Cl)cc12 (stereo not given)
inactive: [1] 24.7% | [2] 64.6% | [3] 65.2% | [4] 34.4% | [5] 68.6% | [6] 42.1% | [7] 49.7% | [8] 51.4% | [9] 67.6% | [10] 46.7%

C=C1C(=O)O[C@H]2[C@H]1CC/C(COC(=O)Nc1nc3ccccc3[nH]1)=C\CC[C@@]1(C)O[C@@H]21
inactive: [1] 31.6% | [2] 80.8% | [3] 127% | [4] 81.3% | [5] 89.1% | [6] 27.9% | [7] 17.3% | [8] 94.5% | [9] 92.1% | [10] 50.3%

CCOC(=O)c1sc(/N=C2\NC(=O)/C(=C/c3ccc(N4CCN(C)CC4)cc3)S2)nc1C
inactive: [1] 87.5% | [2] 110% | [3] 110% | [4] 103% | [5] 102% | [6] 99.5% | [7] 96.3% | [8] 107% | [9] 98.1% | [10] 95.5%

N#CC(C#N)=C1NC(c2ccccc2)=C(c2ccccc2)C(c2ccccc2Cl)=C1C#N
inactive: [1] 113% | [2] 88.1% | [3] 105% | [4] 117% | [5] 103% | [6] 108% | [7] 108% | [8] 120% | [9] 96% | [10] 102%

OCCNc1nc(NCCO)nc(Nc2ccc(C3=NN(c4cc(Cl)cc(Cl)c4)C(c4ccc(C(F)(F)F)cc4)C3)cc2)n1 (stereo not given)
inactive: [2] 39.5% | [3] 89% | [4] 53.6% | [5] 70.1% | [6] 41.7% | [8] 43.6% | [9] 55.6% | [10] 53.5%
active: [1] -1.42% | [7] 4.39%

COc1ccc(-c2nc(C#N)c(NCC(c3ccco3)N3CCCC3)o2)cc1 (stereo not given)
inactive: [1] 24.2% | [2] 45.1% | [3] 69% | [4] 52.6% | [5] 30.4% | [6] 56.5% | [7] 22% | [8] 39.4% | [9] 10.2% | [10] 51.6%

C=C1C(=O)O[C@H]2[C@H]1CC/C(COC(=O)c1cccnc1)=C\CC[C@@]1(C)O[C@@H]21
inactive: [1] 28.5% | [2] 86.4% | [3] 73.8% | [4] 70% | [5] 86.1% | [6] 64.8% | [7] 26.4% | [8] 89.9% | [9] 93.5% | [10] 55.7%

C[C@@H]1C(=O)[C@@H]2C[C@@H](O)[C@@H](O)C[C@]2(C)[C@H]2CC[C@@]3(C)C(=C12)CC[C@@H]3[C@@](C)(O)[C@H](O)CCC(C)(C)O
inactive: [1] 105% | [2] 94.7% | [3] 112% | [4] 114% | [5] 103% | [6] 113% | [7] 102% | [8] 99.3% | [9] 110% | [10] 95.5%
